Measured values: PubChem BioAssay AID1159580 (chemical genetic matrix, 2015)
Screen size: about 5,500 compounds; about 2,000 (36%) were called active. About 18% were inconclusive and are not listed. No stated cut-off is given here; in the data, active means normalized growth mostly below about 0.91 (no sharp cut-off); inconclusive means no clear call, values can overlap the other calls; inactive means mostly above about 0.92. This is one part of the list.

Assay: chemical genetic growth profiling, strain panel (AID 1159580);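 further: tested at 20 µM; growth read once vehicle control cultures reached saturation at 30 °C; 1 = growth at the plate median or of vehicle wells; lower values mean less growth of the strain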
Details: S. cerevisiae deletion strains, growth OD

Measured: normalized growth

CC(=O)O[C@@H]1CC2C(C)(C)C(=O)C3OC3[C@]2(C)C2CC[C@@]3(C)[C@H](c4ccoc4)OC(=O)C4OC43[C@@]21C (some centres not stated)
active: locus YKL085W, strain MDH1 (second series), active compounds read low 1.13 [resistant] | locus YKL085W, strain MDH1, active compounds read low 1.13 [resistant]
inactive: locus YAL021C, strain ccr4, active compounds read low 0.988 | locus YAL026C, strain drs2, active compounds read low 0.984 | locus YAL030W, strain snc1, active compounds read low 0.993 | locus YBL061C, strain skt5, active compounds read low 0.97 | locus YBR009C, strain hhf1, active compounds read low 0.981 | locus YBR021W, strain FUR4, active compounds read low 0.964 | locus YBR023C, strain chs3, active compounds read low 0.982 | locus YBR171W, strain sec66, active compounds read low 0.966 | locus YBR229C, strain ROT2, active compounds read low 0.994 | locus YBR231C, strain swc5, active compounds read low 0.975 | locus YBR279W, strain paf1, active compounds read low 0.988 | locus YCL011C, strain gbp2, active compounds read low 0.993 | locus YCL016C, strain dcc1, active compounds read low 0.991 | locus YCL029C, strain bik1, active compounds read low 1 | locus YCL061C, strain MRC1, active compounds read low 0.988 | locus YCL069W, strain vba3, active compounds read low 0.982 | locus YCR088W, strain abp1, active compounds read low 0.987 | locus YDL005C, strain med2, active compounds read low 0.971 | locus YDL035C, strain GPR1, active compounds read low 1.01 | locus YDL040C, strain nat1, active compounds read low 0.972 | locus YDL074C, strain BRE1, active compounds read low 0.994 | locus YDL101C, strain DUN1, active compounds read low 1.01 | locus YDL185W, strain tfp1, active compounds read low 0.999 | locus YDL192W, strain arf1, active compounds read low 1.01 | locus YDR001C, strain nth1, active compounds read low 0.986 | locus YDR069C, strain doa4, active compounds read low 0.993 | locus YDR101C, strain arx1, active compounds read low 1.01 | locus YDR137W, strain rgp1, active compounds read low 1 | locus YDR150W, strain NUM1, active compounds read low 1.01 | locus YDR159W, strain sac3, active compounds read low 0.941 | locus YDR162C, strain NBP2, active compounds read low 1.02 | locus YDR195W, strain ref2 0.978 | locus YDR297W, strain sur2, active compounds read low 0.983 | locus YDR318W, strain mcm21, active compounds read low 0.997 | locus YDR334W, strain swr1, active compounds read low 0.972 | locus YDR335W, strain msn5, active compounds read low 0.987 | locus YDR388W, active compounds read low 1 | locus YDR392W, strain spt3, active compounds read low 0.966 | locus YDR502C, strain sam2, active compounds read low 0.992 | locus YEL003W, strain gim4, active compounds read low 0.979 | locus YEL037C, strain rad23, active compounds read low 0.974 | locus YEL061C, strain CIN8 (second series), active compounds read low 0.983 | locus YER015W, strain faa2, active compounds read low 0.992 | locus YER016W, strain bim1, active compounds read low 0.987 | locus YER110C, active compounds read low 1 | locus YER111C, strain swi4, active compounds read low 0.976 | locus YER155C, strain BEM2 (second series), active compounds read low 0.986 | locus YER155C, strain BEM2, active compounds read low 0.996 | locus YER167W, strain BCK2, active compounds read low 1.01 | locus YFR010W, strain ubp6, active compounds read low 0.964 | locus YGL078C, strain dbp3, active compounds read low 0.997 | locus YGL086W, strain mad1, active compounds read low 1.03 | locus YGL167C, strain pmr1, active compounds read low 0.971 | locus YGL173C, strain kem1, active compounds read low 0.986 | locus YGL227W, strain vid30, active compounds read low 0.988 | locus YGL240W, strain doc1, active compounds read low 0.96 | locus YGL248W, strain PDE1, active compounds read low 1.01 | locus YGL253W, strain hxk2, active compounds read low 0.94 | locus YGR135W, strain pre9, active compounds read low 0.975 | locus YGR252W, strain gcn5, active compounds read low 0.928 | locus YHR013C, strain ard1, active compounds read low 0.969 | locus YHR027C, strain rpn1, active compounds read low 0.978 | locus YHR030C, strain SLT2, active compounds read low 0.988 | locus YHR079C, strain IRE1 (second series), active compounds read low 1 | locus YHR079C, strain IRE1, active compounds read low 1 | locus YHR094C, strain hxt1, active compounds read low 1 | locus YHR129C, strain ARP1, active compounds read low 1.01 | locus YHR142W, strain chs7, active compounds read low 0.965 | locus YHR200W, strain rpn10, active compounds read low 1 | locus YIL066C, strain RNR3, active compounds read low 1.01 | locus YIL073C, strain SPO22, active compounds read low 1.04 | locus YIL125W, strain kgd1, active compounds read low 0.996 | locus YIR030C, strain dcg1, active compounds read low 0.998 | locus YJL092W, strain hpr5, active compounds read low 0.981 | locus YJL095W, strain BCK1 (second series), active compounds read low 0.99 | locus YJL095W, strain BCK1, active compounds read low 1 | locus YJL115W, strain asf1, active compounds read low 0.982 | locus YJL129C, strain trk1, active compounds read low 0.965 | locus YJL134W, strain LCB3, active compounds read low 1.01 | locus YJL154C, strain vps35, active compounds read low 0.98 | locus YJL164C, strain tpk1, active compounds read low 1.03 | locus YJL166W, strain qcr8, active compounds read low 0.987 | locus YJL168C, strain set2, active compounds read low 0.996 | locus YJL187C, strain SWE1 (second series), active compounds read low 1 | locus YJL187C, strain SWE1, active compounds read low 0.993 | locus YJR066W, strain TOR1, active compounds read low 0.942 | locus YKL009W, strain mrt4, active compounds read low 1.08 | locus YKL068W, active compounds read low 1.01 | locus YKL160W, strain elf1, active compounds read low 1 | locus YKL190W, strain CNB1, active compounds read low 1.01 | locus YKR001C, strain vps1, active compounds read low 0.989 | locus YKR026C, strain gcn3, active compounds read low 0.977 | locus YKR091W, strain srl3, active compounds read low 0.982 | locus YLL001W, strain dnm1, active compounds read low 0.991 | locus YLL026W, active compounds read low 0.988 | locus YLL041C, strain sdh2, active compounds read low 0.981 | locus YLR027C, strain aat2, active compounds read low 0.962 | locus YLR039C, strain RIC1, active compounds read low 1.06 | locus YLR058C, strain SHM2, active compounds read low 1.01 | locus YLR102C, strain apc9, active compounds read low 1 | locus YLR113W, strain HOG1, active compounds read low 0.999 | locus YLR221C, strain rsa3, active compounds read low 0.964 | locus YLR258W, strain gsy2, active compounds read low 0.99 | locus YLR262C, strain YPT6 (second series), active compounds read low 0.994 | locus YLR268W, strain sec22, active compounds read low 1.01 | locus YLR320W, strain mms22, active compounds read low 0.966 | locus YLR342W, strain FKS1, active compounds read low 0.985 | locus YLR357W, strain rsc2, active compounds read low 0.953 | locus YLR370C, strain arc18, active compounds read low 0.971 | locus YLR371W, strain rom2, active compounds read low 0.997 | locus YLR384C, strain iki3, active compounds read low 0.993 | locus YLR418C, strain cdc73, active compounds read low 0.979 | locus YML016C, strain PPZ1, active compounds read low 1.01 | locus YML032C, strain rad52, active compounds read low 1.01 | locus YML120C, strain ndi1, active compounds read low 0.992 | locus YML124C, strain tub3, active compounds read low 1 | locus YMR058W, strain fet3, active compounds read low 0.986 | locus YMR078C, strain ctf18, active compounds read low 1.01 | locus YMR125W, strain sto1, active compounds read low 0.999 | locus YMR129W, active compounds read low 0.987 | locus YMR205C, strain PFK2, active compounds read low 0.991 | locus YMR223W, strain ubp8, active compounds read low 0.998 | locus YMR231W, strain pep5, active compounds read low 0.95 | locus YMR307W, strain GAS1, active compounds read low 0.941 | locus YNL067W, strain RPL9B, active compounds read low 0.997 | locus YNL071W, strain lat1, active compounds read low 0.99 | locus YNL183C, strain NPR1, active compounds read low 0.963 | locus YNL209W, strain ssb2, active compounds read low 0.998 | locus YNL233W, strain BNI4, active compounds read low 1.03 | locus YNL248C, strain rpa49, active compounds read low 0.973 | locus YNL250W, strain rad50, active compounds read low 0.983 | locus YNL271C, strain bni1, active compounds read low 1 | locus YNL298W, strain CLA4, active compounds read low 1 | locus YNL307C, strain MCK1, active compounds read low 0.993 | locus YNL322C, strain KRE1 (second series), active compounds read low 0.978 | locus YNL322C, strain KRE1, active compounds read low 1.01 | locus YNR049C, strain mso1, active compounds read low 0.976 | locus YNR052C, strain pop2, active compounds read low 0.996 | locus YOL012C, strain htz1 0.75 | locus YOL147C, strain pex11, active compounds read low 1.01 | locus YOR001W, strain rrp6, active compounds read low 0.97 | locus YOR061W, strain CKA2, active compounds read low 1 | locus YOR069W, strain VPS5, active compounds read low 1 | locus YOR070C, strain gyp1, active compounds read low 0.975 | locus YOR080W, strain dia2, active compounds read low 0.971 | locus YOR083W, strain WHI5, active compounds read low 1.01 | locus YOR106W, strain vam3, active compounds read low 0.994 | locus YOR136W, strain idh2, active compounds read low 0.997 | locus YOR144C, strain elg1, active compounds read low 1.02 | locus YOR184W, strain ser1, active compounds read low 1.01 | locus YOR231W, strain MKK1, active compounds read low 0.986 | locus YOR265W, strain rbl2, active compounds read low 0.981 | locus YOR270C, strain vph1, active compounds read low 0.922 | locus YOR290C, strain snf2, active compounds read low 0.994 | locus YOR316C, strain cot1, active compounds read low 1 | locus YPL051W, strain arl3, active compounds read low 0.986 | locus YPL078C, strain atp4, active compounds read low 0.994 | locus YPL106C, strain sse1, active compounds read low 0.989 | locus YPL240C, strain hsp82, active compounds read low 0.981 | locus YPL256C, strain CLN2, active compounds read low 0.984 | locus YPR119W, strain clb2, active compounds read low 0.996 | locus YPR141C, strain kar3, active compounds read low 1.01 | locus YPR163C, strain tif3, active compounds read low 0.999 | locus YPR167C, strain met16, active compounds read low 0.998 | strain wtn01, active compounds read low 1
